Measurements published in ChEMBL document CHEMBL2218924, “A broad activity screen in support of a chemogenomic map for kinase signalling research and drug discovery” (Biochem J, 2013).

Assays:
[1] = target: Vascular endothelial growth factor receptor 3 (Homo sapiens) (UniProt P35916); details: at 10 µM
[2] = target: Macrophage colony-stimulating factor 1 receptor (Homo sapiens) (UniProt P07333); details: at 1 µM
[3] = target: Macrophage colony-stimulating factor 1 receptor (Homo sapiens) (UniProt P07333); details: at 10 µM
[4] = target: Tyrosine-protein kinase Fyn (Homo sapiens) (UniProt P06241); details: at 1 µM
[5] = target: Tyrosine-protein kinase Fyn (Homo sapiens) (UniProt P06241); details: at 10 µM
[6] = target: T1, Mitogen-activated protein kinase kinase kinase kinase 2 (Homo sapiens) (UniProt Q12851); details: at 10 µM
T1 sequence (whole entry): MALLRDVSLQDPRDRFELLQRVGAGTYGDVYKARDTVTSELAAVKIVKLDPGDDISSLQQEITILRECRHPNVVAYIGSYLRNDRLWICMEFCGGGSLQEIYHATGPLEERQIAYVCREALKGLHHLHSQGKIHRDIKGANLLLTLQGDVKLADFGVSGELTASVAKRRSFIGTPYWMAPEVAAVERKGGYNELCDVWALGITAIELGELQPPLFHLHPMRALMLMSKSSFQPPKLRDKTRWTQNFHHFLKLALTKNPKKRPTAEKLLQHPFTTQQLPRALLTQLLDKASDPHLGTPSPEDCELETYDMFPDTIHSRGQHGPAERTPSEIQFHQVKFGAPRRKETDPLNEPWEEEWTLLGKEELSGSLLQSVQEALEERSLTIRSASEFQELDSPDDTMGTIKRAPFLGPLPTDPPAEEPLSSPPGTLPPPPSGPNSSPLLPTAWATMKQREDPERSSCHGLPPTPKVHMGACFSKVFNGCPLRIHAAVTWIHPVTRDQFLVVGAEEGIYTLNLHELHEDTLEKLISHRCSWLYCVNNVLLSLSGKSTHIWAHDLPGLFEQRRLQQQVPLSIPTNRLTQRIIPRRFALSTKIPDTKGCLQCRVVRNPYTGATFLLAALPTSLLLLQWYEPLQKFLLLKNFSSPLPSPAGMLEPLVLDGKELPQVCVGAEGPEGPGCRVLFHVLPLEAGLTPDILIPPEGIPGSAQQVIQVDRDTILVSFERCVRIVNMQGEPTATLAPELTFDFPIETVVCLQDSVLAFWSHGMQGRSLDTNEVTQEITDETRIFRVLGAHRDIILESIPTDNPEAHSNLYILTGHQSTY

[7] = target: G protein-coupled receptor kinase 5 (Homo sapiens) (UniProt P34947); details: at 10 µM
[8] = target: G protein-coupled receptor kinase 6 (Homo sapiens) (UniProt P43250); details: at 1 µM
[9] = target: G protein-coupled receptor kinase 6 (Homo sapiens) (UniProt P43250); details: at 10 µM
[10] = target: T2, Rhodopsin kinase GRK7 (Homo sapiens) (UniProt Q8WTQ7); details: at 1 µM
T2 sequence (whole entry): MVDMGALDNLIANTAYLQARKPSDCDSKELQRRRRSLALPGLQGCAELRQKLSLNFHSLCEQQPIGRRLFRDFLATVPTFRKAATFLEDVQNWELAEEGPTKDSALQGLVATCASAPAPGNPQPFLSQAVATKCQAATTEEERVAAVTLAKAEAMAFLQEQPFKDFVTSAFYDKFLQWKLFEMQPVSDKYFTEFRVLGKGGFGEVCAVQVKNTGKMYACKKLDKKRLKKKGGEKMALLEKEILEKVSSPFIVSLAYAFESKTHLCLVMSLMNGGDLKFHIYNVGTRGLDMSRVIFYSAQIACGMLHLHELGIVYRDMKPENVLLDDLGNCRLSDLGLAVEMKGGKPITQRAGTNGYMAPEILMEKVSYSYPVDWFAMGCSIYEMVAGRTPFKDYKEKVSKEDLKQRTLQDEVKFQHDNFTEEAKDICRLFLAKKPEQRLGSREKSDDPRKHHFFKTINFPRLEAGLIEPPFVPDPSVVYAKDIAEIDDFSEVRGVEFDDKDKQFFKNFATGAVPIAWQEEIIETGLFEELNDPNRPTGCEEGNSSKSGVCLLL

[11] = target: T2, Rhodopsin kinase GRK7 (Homo sapiens); details: at 10 µM
[12] = target: Glycogen synthase kinase-3 alpha (Homo sapiens) (UniProt P49840); details: at 1 µM
[13] = target: Glycogen synthase kinase-3 beta (Homo sapiens) (UniProt P49841); details: at 1 µM
[14] = target: Glycogen synthase kinase-3 beta (Homo sapiens) (UniProt P49841); details: at 10 µM
[15] = target: T1, Mitogen-activated protein kinase kinase kinase kinase 2 (Homo sapiens); details: at 1 µM
[16] = target: G protein-coupled receptor kinase 5 (Homo sapiens) (UniProt P34947); details: at 1 µM
[17] = target: Glycogen synthase kinase-3 alpha (Homo sapiens) (UniProt P49840); details: at 10 µM
[18] = target: Homeodomain-interacting protein kinase 1 (Homo sapiens) (UniProt Q86Z02); details: at 1 µM
[19] = target: Homeodomain-interacting protein kinase 1 (Homo sapiens) (UniProt Q86Z02); details: at 10 µM
[20] = target: Homeodomain-interacting protein kinase 2 (Homo sapiens) (UniProt Q9H2X6); details: at 1 µM

Sequence of Homeodomain-interacting protein kinase 1 (Homo sapiens) (Q86Z02 whole entry, looked up): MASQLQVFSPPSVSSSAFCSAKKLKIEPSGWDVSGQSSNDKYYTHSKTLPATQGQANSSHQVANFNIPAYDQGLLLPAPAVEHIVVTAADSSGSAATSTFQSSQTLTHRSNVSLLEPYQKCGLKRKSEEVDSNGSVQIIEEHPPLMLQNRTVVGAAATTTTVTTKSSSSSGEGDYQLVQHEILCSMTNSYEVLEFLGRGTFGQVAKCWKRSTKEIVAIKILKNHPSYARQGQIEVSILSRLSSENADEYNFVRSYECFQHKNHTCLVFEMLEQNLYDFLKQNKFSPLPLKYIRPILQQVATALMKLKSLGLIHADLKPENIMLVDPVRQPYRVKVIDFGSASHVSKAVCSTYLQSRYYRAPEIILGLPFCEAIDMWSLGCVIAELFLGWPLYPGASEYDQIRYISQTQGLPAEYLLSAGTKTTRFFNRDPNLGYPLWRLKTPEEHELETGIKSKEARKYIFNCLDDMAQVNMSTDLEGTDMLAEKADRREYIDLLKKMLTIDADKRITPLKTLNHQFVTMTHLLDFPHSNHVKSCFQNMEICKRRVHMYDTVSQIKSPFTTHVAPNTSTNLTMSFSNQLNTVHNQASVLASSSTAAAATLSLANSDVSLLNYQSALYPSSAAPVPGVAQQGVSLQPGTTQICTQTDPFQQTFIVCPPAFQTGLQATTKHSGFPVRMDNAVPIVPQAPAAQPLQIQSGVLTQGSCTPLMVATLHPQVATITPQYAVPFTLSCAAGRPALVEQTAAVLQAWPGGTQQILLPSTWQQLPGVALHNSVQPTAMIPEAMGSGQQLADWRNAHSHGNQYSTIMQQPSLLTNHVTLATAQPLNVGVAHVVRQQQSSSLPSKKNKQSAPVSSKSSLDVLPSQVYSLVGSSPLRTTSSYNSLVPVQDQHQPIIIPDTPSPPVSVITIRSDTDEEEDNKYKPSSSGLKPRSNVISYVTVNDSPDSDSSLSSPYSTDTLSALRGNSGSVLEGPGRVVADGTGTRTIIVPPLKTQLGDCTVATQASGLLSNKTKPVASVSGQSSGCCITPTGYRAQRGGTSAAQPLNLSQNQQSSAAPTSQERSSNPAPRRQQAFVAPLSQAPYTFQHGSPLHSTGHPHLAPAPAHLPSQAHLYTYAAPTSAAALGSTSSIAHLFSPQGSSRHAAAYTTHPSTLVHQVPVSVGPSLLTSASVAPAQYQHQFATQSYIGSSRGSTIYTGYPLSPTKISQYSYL
Sequence of G protein-coupled receptor kinase 5 (Homo sapiens) (P34947 whole entry, looked up): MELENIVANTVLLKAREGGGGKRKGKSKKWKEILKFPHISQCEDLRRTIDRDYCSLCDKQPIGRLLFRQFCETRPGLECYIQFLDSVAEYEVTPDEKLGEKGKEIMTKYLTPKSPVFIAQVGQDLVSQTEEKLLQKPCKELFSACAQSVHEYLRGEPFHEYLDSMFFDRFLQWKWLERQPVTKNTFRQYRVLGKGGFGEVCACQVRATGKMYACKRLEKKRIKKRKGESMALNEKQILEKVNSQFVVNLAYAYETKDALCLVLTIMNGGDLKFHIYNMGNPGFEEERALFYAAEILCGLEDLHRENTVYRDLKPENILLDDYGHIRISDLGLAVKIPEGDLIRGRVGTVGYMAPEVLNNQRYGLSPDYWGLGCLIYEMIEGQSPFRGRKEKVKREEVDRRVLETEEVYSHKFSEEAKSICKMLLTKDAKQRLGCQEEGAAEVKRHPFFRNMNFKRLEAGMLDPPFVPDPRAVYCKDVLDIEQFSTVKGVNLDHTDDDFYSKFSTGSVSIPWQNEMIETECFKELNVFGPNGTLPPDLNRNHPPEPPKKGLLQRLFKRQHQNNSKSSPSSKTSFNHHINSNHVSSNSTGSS
Sequence of Vascular endothelial growth factor receptor 3 (Homo sapiens) (P35916 whole entry): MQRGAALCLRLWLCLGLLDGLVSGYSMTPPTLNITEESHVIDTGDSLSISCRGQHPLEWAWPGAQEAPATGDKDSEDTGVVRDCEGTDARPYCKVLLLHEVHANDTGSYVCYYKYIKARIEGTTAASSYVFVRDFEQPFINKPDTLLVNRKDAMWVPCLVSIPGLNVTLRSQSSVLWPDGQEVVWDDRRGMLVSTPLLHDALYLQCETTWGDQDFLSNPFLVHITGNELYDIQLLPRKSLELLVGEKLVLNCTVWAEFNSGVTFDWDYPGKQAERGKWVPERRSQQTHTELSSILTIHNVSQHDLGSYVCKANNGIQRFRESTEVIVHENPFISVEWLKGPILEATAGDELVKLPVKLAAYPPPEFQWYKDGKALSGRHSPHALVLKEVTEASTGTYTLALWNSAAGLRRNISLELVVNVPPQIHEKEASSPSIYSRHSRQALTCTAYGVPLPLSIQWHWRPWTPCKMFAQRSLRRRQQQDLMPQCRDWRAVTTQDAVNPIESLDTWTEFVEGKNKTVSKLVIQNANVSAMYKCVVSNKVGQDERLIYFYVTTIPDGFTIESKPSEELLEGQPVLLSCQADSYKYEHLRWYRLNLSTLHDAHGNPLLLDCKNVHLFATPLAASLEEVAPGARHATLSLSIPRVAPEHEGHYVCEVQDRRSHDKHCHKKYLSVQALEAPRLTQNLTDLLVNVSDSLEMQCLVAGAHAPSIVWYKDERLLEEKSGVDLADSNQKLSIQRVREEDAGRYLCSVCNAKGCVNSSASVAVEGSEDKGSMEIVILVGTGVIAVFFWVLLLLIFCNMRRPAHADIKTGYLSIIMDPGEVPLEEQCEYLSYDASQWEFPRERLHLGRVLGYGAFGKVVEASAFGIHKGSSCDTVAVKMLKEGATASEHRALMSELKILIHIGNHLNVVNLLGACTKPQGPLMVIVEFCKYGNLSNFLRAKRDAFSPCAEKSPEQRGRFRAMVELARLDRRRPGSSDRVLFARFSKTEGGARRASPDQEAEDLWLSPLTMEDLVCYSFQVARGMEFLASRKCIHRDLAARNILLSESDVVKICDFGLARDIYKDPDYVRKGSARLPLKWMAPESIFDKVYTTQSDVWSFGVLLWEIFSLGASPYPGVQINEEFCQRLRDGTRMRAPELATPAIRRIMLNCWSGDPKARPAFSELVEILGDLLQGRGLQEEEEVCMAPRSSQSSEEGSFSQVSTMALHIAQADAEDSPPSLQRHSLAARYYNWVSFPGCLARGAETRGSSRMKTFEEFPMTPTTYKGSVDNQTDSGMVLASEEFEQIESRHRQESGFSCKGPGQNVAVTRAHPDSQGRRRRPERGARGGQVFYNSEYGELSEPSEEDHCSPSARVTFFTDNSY
Sequence of Tyrosine-protein kinase Fyn (Homo sapiens) (P06241 2-537 limits assumed): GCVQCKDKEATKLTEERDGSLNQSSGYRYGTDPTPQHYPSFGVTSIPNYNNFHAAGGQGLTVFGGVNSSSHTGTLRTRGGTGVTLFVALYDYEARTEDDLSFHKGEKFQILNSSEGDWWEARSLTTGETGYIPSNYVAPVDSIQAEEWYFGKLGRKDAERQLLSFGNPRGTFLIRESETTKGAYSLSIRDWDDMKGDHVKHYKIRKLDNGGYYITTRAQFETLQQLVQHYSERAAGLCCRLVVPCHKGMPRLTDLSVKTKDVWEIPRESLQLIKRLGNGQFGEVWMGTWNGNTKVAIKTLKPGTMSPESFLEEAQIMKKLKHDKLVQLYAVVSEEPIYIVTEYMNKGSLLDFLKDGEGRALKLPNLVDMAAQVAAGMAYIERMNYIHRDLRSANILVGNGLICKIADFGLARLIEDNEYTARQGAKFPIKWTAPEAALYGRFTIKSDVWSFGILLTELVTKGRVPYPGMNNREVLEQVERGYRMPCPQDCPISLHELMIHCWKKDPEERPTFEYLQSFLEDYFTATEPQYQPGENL
Sequence of Glycogen synthase kinase-3 beta (Homo sapiens) (P49841 whole entry, looked up): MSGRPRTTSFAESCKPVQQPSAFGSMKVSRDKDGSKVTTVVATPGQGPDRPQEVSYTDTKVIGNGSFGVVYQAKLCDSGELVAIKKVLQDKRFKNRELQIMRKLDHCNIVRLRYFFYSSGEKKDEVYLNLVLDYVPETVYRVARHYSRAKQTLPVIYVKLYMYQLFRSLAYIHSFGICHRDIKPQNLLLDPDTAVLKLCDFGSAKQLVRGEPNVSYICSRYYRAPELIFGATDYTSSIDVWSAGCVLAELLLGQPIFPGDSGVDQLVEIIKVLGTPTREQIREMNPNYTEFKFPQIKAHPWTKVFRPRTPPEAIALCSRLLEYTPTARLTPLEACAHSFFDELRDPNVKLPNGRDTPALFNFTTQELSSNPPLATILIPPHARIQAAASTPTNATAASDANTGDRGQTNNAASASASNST
Sequence of Macrophage colony-stimulating factor 1 receptor (Homo sapiens) (P07333 whole entry): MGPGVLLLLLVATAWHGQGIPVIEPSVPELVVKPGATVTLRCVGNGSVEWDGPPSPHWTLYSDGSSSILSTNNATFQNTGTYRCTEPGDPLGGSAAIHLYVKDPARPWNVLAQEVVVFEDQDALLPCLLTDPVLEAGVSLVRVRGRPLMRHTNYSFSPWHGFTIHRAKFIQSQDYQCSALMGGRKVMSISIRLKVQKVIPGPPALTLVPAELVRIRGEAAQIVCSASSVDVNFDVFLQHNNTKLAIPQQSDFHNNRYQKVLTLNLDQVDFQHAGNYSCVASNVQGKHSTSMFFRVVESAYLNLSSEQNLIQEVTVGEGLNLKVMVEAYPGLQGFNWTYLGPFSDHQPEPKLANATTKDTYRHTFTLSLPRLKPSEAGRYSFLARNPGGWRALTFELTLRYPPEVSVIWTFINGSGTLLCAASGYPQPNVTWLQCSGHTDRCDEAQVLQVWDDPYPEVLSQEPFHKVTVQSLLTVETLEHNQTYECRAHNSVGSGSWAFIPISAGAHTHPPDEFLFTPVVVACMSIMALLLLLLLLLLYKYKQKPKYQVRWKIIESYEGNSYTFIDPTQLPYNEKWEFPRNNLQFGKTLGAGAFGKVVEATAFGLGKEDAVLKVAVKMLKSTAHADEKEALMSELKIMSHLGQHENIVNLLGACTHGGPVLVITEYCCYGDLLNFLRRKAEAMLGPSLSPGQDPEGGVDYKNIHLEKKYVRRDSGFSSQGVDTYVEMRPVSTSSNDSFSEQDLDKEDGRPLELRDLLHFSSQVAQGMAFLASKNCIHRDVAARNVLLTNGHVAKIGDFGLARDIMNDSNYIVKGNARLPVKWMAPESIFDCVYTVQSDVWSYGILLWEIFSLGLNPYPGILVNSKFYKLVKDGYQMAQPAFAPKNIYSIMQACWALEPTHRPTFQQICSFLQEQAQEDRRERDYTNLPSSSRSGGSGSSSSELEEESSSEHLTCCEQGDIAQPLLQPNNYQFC

Compound	residual activity [1] [%]	residual activity [2] [%]	residual activity [3] [%]	residual activity [4] [%]	residual activity [5] [%]	residual activity [6] [%]	residual activity [7] [%]	residual activity [8] [%]	residual activity [9] [%]	residual activity [10] [%]	residual activity [11] [%]	residual activity [12] [%]	residual activity [13] [%]	residual activity [14] [%]	residual activity [15] [%]	residual activity [16] [%]	residual activity [17] [%]	residual activity [18] [%]	residual activity [19] [%]	residual activity [20] [%]
COc1ccc2c(c[n+](C)c3c4cc5c(cc4ccc23)OCO5)c1OC	62	87	74	92	63	72	82	96	93	99	91	126	97	83	–	–	–	–	–	–
O=C1Nc2ccc3ncsc3c2/C1=C/c1c[nH]cn1	0	22	3	46	12	1	25	–	60	63	20	4	4	0	7	71	1	64	26	32
CO[C@H]1[C@@H](OC)C[C@H](C)[C@@H](OC)C2=CC(=O)C=C(NC(=O)/C(C)=C/C=C/[C@H](OC)[C@@H](OC(N)=O)/C(C)=C/[C@@H]1C)C2=O	–	–	–	–	–	–	–	97	–	–	–	–	–	–	–	70	–	–	–	–
O=[N+]([O-])/C=C/c1ccc2c(c1)OCO2	95	87	100	105	92	86	91	105	89	103	86	125	–	74	92	106	113	96	112	93
CC(C)[C@H](CO)Nc1nc(Nc2cccc(Cl)c2)c2ncn(C(C)C)c2n1	3	70	34	4	-1	23	82	–	–	95	44	–	134	57	75	97	–	97	49	88
O=C1Cc2c([nH]c3ccc(Br)cc23)-c2ccccc2N1	–	–	–	–	–	–	–	–	–	–	–	–	–	–	–	95	–	–	–	–
N/C(=N\[N+](=O)[O-])N/N=C\c1ccc(-c2cccc([N+](=O)[O-])c2)o1	42	67	65	77	83	87	–	97	94	100	91	99	–	97	–	–	78	99	100	82
COC(=O)[C@@]1(O)C[C@H]2O[C@]1(C)n1c3ccccc3c3c4c(c5c6ccccc6n2c5c31)C(=O)NC4	1	2	1	4	0	1	5	36	5	4	4	14	29	10	0	40	3	78	15	22
O=C(c1cc2cc(O)ccc2[nH]1)c1cc2cc(O)ccc2[nH]1	–	–	–	–	–	–	–	–	–	–	–	–	–	–	–	79	–	–	–	–
COc1cc2ncnc(Nc3ccc(OCc4ccccc4)cc3)c2cc1OC	2	20	11	79	64	85	97	98	97	105	99	100	104	119	101	101	160	102	105	104
CN[C@@H]1C[C@H]2O[C@@](C)([C@@H]1OC)n1c3ccccc3c3c4c(c5c6ccccc6n2c5c31)C(=O)NC4	–	–	–	–	–	0	–	–	–	–	–	–	–	–	–	–	–	87	–	–
c1ccc2c(-c3ccncc3)c[nH]c2c1	–	–	–	–	–	–	–	87	–	–	–	–	–	–	–	98	–	–	–	–
O=c1[nH]c2ccccc2n1C1CCN(Cc2ccc(-c3nc4cc5[nH]cnc5cc4nc3-c3ccccc3)cc2)CC1	59	55	51	95	72	80	85	100	94	110	94	112	108	106	101	103	123	101	98	98
c1cc(-c2cnn3cc(-c4ccc(OCCN5CCCCC5)cc4)cnc23)ccn1	0	3	1	11	1	1	–	101	–	–	–	100	–	–	10	–	76	85	34	62
O=C(Nc1nc2ccccc2n1CCN1CCOCC1)c1cccc([N+](=O)[O-])c1	–	–	–	–	–	–	–	–	–	–	–	–	–	–	–	107	–	–	–	–
O=C1c2ccccc2-c2nc3nnnn3nc21	70	–	–	–	–	–	77	–	–	–	–	101	115	101	–	107	120	–	–	–
